# Sampled rows, rich in hits. Any-hit rate of the full collection: about 10%.
# GLS inhibitor = qHTS for Inhibitors of Glutaminase (GLS). Glutaminase kidney isoform, mitochondrial (Homo sapiens), O94925. GLS enzymatic activity, qHTS titration. Potency, µM (highest dose often 45.5 µM), without a hit: at the highest dose activity change, negative = inhibition, usual class: inhibitors. 410,000 tested, 0.21% active. AID 624170, 2012; note: % is set by controls: 0 for no effect and ±100 for the full control effect
#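 Assay buffer: 45 mM KH2PO4 pH 8.2, 0.02% Tween-20. hKGA acts on L-glutamine (1 mM solution added); product glutamate is reported by an oxidase/peroxidase Amplex Red coupling, with fluorescence taken at baseline and 30 min.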
# G9a inh = qHTS Assay for Inhibitors of Histone Lysine Methyltransferase G9a | Potency, µM (top dose mostly 102 µM), inactives show top-dose activity, negative = inhibition, most hits filed as inhibitors | G9a H3K9 monomethylation, AlphaScreen, 2 h | 350,000 tested, 8.8% active; note: % is set by controls: 0 for no effect and ±100 for the full control effect; nearly all actives have a fitted effect of over 75% in size
#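 Methyltransferase reactions run at room temperature for 2 h (20 nM enzyme, 500 nM biotin-H3K9 peptide, 20 uM SAM) after a 15 min compound preincubation; product detected by AlphaScreen beads and anti-H3K9me1 antibody.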
# JMJD2A Tudor = qHTS Assay for Inhibitors of JMJD2A-Tudor Domain; Lysine-specific demethylase 4A (Homo sapiens), O75164; AlphaScreen JMJD2A-Tudor / H3K4me3 peptide binding; Potency, µM (doses to about 114 µM), without a hit: at the top dose activity change, negative = inhibition, most hits filed as inhibitors; 390,000 tested, 4.4% active; note: % is set by controls: 0 for no effect and ±100 for the full control effect; nearly all actives have a fitted effect of over 50% in size
# BAZ2B block = qHTS Assay for Inhibitors of BAZ2B; Bromodomain adjacent to zinc finger domain protein 2B (Homo sapiens), Q9UIF8; AlphaScreen BAZ2B-H3K14Ac peptide displacement; Potency, µM (highest dose often 114 µM), for inactives: top-dose activity change, negative = inhibition, hits mostly inhibitors; 360,000 tested, 4.4% active; AID 504333, 2011; note: % is set by controls: 0 for no effect and ±100 for the full control effect; nearly all actives have a fitted effect of over 60% in size
# Target sequence (Q9UIF8 whole entry, looked up, the tested form may be a part): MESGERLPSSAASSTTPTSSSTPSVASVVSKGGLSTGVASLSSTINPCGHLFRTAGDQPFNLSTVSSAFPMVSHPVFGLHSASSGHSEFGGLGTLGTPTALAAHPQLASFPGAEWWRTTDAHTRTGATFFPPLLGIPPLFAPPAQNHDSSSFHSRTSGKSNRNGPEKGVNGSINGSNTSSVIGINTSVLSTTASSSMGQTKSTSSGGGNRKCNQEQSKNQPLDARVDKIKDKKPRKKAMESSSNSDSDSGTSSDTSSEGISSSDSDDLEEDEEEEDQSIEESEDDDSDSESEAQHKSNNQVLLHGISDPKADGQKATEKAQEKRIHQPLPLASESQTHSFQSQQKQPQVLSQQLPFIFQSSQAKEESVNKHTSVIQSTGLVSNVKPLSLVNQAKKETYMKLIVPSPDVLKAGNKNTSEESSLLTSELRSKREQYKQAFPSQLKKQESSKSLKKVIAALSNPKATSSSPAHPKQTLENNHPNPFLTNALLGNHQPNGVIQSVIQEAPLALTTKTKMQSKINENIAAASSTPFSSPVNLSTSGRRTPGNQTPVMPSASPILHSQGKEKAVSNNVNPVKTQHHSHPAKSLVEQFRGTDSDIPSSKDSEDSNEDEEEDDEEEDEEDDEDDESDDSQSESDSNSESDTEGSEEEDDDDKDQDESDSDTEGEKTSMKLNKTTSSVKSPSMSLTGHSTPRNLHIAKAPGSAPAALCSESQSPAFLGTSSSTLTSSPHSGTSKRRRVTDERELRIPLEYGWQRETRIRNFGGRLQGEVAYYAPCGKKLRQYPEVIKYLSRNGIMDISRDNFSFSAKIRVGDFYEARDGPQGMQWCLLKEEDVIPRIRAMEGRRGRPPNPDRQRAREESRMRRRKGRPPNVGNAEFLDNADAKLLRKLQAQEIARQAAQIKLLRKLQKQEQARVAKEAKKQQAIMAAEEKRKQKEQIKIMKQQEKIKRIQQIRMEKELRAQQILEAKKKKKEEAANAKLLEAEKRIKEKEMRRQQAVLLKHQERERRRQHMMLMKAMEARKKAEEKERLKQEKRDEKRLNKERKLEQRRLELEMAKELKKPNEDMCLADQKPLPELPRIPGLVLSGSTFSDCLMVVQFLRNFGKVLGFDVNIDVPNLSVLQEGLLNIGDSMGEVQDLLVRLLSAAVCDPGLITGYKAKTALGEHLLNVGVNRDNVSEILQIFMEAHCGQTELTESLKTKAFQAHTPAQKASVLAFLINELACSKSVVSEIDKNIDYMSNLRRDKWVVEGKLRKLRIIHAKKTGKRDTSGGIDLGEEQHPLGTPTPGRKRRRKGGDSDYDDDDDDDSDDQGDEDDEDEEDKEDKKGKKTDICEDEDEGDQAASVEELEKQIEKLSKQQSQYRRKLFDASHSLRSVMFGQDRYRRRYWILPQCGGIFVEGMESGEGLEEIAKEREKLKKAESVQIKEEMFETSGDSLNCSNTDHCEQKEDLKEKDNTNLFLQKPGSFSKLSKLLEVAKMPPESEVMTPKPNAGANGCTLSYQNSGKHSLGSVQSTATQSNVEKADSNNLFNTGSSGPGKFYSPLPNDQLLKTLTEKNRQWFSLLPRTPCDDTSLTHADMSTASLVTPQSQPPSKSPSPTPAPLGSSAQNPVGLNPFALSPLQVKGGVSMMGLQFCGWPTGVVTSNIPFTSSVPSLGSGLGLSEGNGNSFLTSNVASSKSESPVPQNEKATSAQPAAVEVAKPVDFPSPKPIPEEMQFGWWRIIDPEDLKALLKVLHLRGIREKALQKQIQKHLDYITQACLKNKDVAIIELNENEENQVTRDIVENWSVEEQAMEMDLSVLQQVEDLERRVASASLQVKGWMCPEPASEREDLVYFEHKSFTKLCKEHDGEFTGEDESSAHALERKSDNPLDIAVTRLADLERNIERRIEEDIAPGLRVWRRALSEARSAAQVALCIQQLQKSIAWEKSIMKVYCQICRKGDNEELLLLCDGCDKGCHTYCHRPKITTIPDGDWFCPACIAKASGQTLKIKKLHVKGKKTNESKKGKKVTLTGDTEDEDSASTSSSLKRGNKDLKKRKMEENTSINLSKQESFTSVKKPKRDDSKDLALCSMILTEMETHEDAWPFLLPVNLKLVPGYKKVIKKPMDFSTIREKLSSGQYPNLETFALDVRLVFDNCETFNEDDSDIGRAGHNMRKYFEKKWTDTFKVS
#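 Protein-peptide AlphaScreen: BAZ2B 50 nM, b-H3K14Ac 50 nM, 1x PBS pH 7.4 + 0.01% Tween-20. Preincubation 30 min RT; cpd 30 min RT (top 110 uM); beads 20 min RT, light-protected.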
# HP1b binding inh = HTS for Inhibitors of HP1-beta Chromodomain Interactions with Methylated Histone Tails | Chromobox protein homolog 1 (Homo sapiens), P83916 | AlphaScreen HP1-beta / biotin-H3K9me3 peptide binding | Potency, µM (top dose mostly 114 µM), without a hit: top-dose activity change, negative = inhibition, hits mostly inhibitors | 390,000 tested, 0.56% active; note: nearly all actives have a fitted effect of over 70% in size
#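 HP1-beta protein (50 nM final) preincubated 30 min at room temperature with biotinylated H3(1-18)K9me3 peptide (50 nM) in PBS pH 7.4, 0.01% Tween-20, then compound added for 30 min. AlphaScreen streptavidin donor/nickel chelate acceptor beads (10 ug/mL final), 30 min dark, luminescence read.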
# An asterisk follows results filed as active; ? = inconclusive; . = not tested or not shown; [ ] = dose if it differs, or a comment. Calls come from the whole dose curve; as a rule, active = well fitted curve in the direction sought with a large enough effect; inconclusive = small, poorly fitted or top-dose-only effect, or another doubt; inactive = no such curve, though single readings can be large; an effect the other way counts as inactive or inconclusive. Potency is the fitted concentration of half-maximal effect.
SMILES,GLS inhibitor,G9a inh,JMJD2A Tudor,BAZ2B block,HP1b binding inh
Cc1sc2ncnc(Nc3ccccc3)c2c1C,16%,15%[12.7 µM],-24%[11.4 µM],11%,-7%
Cn1cc(Cl)c(-c2n[nH]c(=S)n2-c2ccc(F)cc2)n1,5%,7.9µM*,?,-3%,47%
COc1cc(C2c3sc(=O)[nH]c3SC3C4CCC(C4)C23)ccc1O (centres undefined),3%,13µM*,?,?,?
O=C(O)c1cccc(N2CCCC2=O)c1,-1%,50µM*,-11%,-4%,13%
O=C(Nc1ccccc1Cl)c1ccc(F)c(S(=O)(=O)NCc2ccc(Cl)c(Cl)c2)c1,3%,3%[59 µM],-8%,10%,28%
Cn1c(=O)c(=O)n(C)c2cc(N3CCOCC3)c(NS(=O)(=O)c3ccc(Br)cc3)cc21,14%,35µM*,?,?,-4%
CSc1nc(C(=O)N2CCc3c([nH]c4ccccc34)C2c2ccccn2)cs1 (centres undefined),-17%,?,50µM*,32µM*,-19%
O=C(O)C(=O)Nc1nc(-c2ccc3c(c2)OCCO3)cs1,-11%,32µM*,-22%,?,13%[57 µM]
CC1CCC(NCC(=O)Nc2cccc(S(N)(=O)=O)c2)CC1 (centres undefined),15%,10µM*,22µM*,79µM*,-31%
Cc1c(C(=O)OCC[N+]2(C)CCCCC2)oc2ccccc12,2%,28µM*,-8%,-21%,-22%
CN1CCN(c2oc(-c3ccccc3)nc2S(=O)(=O)c2ccc(Br)cc2)CC1,-3%,.,56µM*,35µM*,?
O=c1cc(CSc2ccc(Cl)cc2)[nH]c2[nH]n(-c3ccccc3)c(=O)c12,-16%,40µM*,?,35µM*,?
O=C(Nc1ccccc1C(=O)O)c1cncc(Br)c1,.,4.5µM*,?,?,-2%
Cc1cc(C)n(CC(O)Cn2c3ccccc3c3ccccc32)c(=O)n1 (centres undefined),0%,3%,-21%,3%,4%
Cc1ccc2c(c1)NC(=O)C(CC(=O)NCc1cccnc1)O2 (centres undefined),2%,32µM*,-8%,3%,44%
O=C(NCc1ccco1)/C(=C/c1ccc(C(F)(F)F)cc1)c1nc2ccccc2[nH]1,10%,16µM*,-24%,-10%,37%
Cc1ccc(NC(=O)CS(=O)CC(=O)N(CC(=O)NC2CCCC2)c2cccc(C)c2C)cc1 (centres undefined),-6%,1%[59 µM],-19%,19%,28%
Cc1cc(/N=C/C=C2\N(C)c3ccccc3C2(C)C)n(CCC#N)n1,29%,50µM*,?,?,0%
COc1ccc(C)cc1Nc1n[n+](-c2ccccc2)c(-c2ccc(OC)c(OC)c2OC)s1,-7%,.,?,?,-3%
COc1cc(OC)cc(Oc2ccc(S(=O)(=O)N3CCCCC3)cc2[N+](=O)[O-])c1,3%,79µM*,?,-27%,-15%
O=C(Nc1ccc(Cl)cc1C(F)(F)F)C(Sc1cccc[n+]1[O-])c1ccccc1 (centres undefined),6%,.,-11%,?,26%
Cc1cc(-c2n[nH]c(=S)n2-c2ccccc2C)cs1,-17%,1.3µM*,35µM*,-4%,20%
Cc1ccc(CN2CCCN(C)CC2)c(C)c1,-9%,3.5µM*,3.2µM*,56µM*,?
COc1ccccc1NS(=O)(=O)c1cc(NC(=O)c2ccncc2)ccc1N1CCCC1,?,7.9µM*,-36%,.,?
OC(CC#CCN1CCCCC1)(c1ccccc1)c1ccccc1,-4%,-10%,-15%,-1%,30%
SMILES,GLS inhibitor,G9a inh,JMJD2A Tudor,BAZ2B block,HP1b binding inh
O=C(COC(=O)c1cccnc1Cl)c1ccc(F)cc1,1%,5%,1%,-13%,45%
Cc1cccc(C2c3[nH]c4ccccc4c3CCN2C(=O)c2noc3c2CCCC3)n1 (centres undefined),5%,?,?,?,-10%
Cc1csc2nc(-c3ccc(NS(=O)(=O)c4cc(F)ccc4F)cc3)cn12,2%,-39%[59 µM],?,?,0%[57 µM]
CCN(CC)c1ccc(N=Nc2ncn[nH]2)cc1,2%,1µM*,?,.,10%
COc1ccc([N+](=O)[O-])cc1N(CC(O)CN1C(=O)NC(C)(C)C1=O)S(=O)(=O)c1ccccc1 (centres undefined),-6%,-5%,-6%,1%,19%
CCc1ccc(Nc2n[n+](-c3ccccc3)c(-c3cc(OC)c(OC)cc3Br)s2)cc1,1%,?,79µM*,32µM*,-6%
C/C(=N\Nc1ccccn1)c1ccc2c(c1)OCO2,-6%,8%,-16%,?,-7%
O=C1c2cccnc2C(Nc2ccc(Br)cc2)N1Cc1cccs1 (centres undefined),24%,50µM*,?,.,9%
Oc1ccccc1/C=N/N1CCN(c2ccccn2)CC1,21%,-5%,?,?,5%
CC(C)C1C(=O)N(Cc2cn(Cc3ccco3)nn2)CCS(=O)(=O)N1Cc1ccc(-c2ccc(F)cc2)cc1 (centres undefined),-2%,.,.,.,.
Cc1ccc(/C=N/n2c(-c3ccncc3)n[nH]c2=S)s1,?,.,3.5µM*,-11%,34%
CCOC(=O)/C(=C\C=C1/Sc2ccccc2N1CC)C(C)=O,-16%,?,-30%,-35%,11%
COc1ccc(C2=C(C(C)=O)Sc3nnc(-c4ccc(C)cc4)n3N2C(C)=O)cc1OC,9%,3%[59 µM],-5%,-15%,27%
O=C(NC(=S)NCCC1=CCCCC1)c1ccccc1Br,-13%,.,-6%,50µM*,20%
C/C(=C(\CCO)SSCC1CCCO1)N(C=O)Cc1cnc(C)nc1N (centres undefined),-1%,.,.,.,.
COc1ccc2c(c1)sc(=N)n2C,-4%,20µM*,8%,-16%,32%
COc1ccc(CNCCNC(=O)c2cccs2)c(OC)c1OC,-4%,14µM*,22µM*,56µM*,-22%
CCc1nc2ccc(C(=O)NCCOc3ccc(OC)cc3)cn2c1N(CC)Cc1ccc(OC)c(OC)c1,10%,.,.,.,.
CCCC(c1nnnn1Cc1cccs1)N1CCN(c2ccc(OC)cc2)CC1 (centres undefined),37%,18µM*,?,45µM*,?
O=C(O)c1ccc(Nc2nc3ccc(Cl)cc3[nH]2)cc1,15%,45µM*,?,?,3%
CCOC(=O)CSc1nnc(NC(=O)c2cccc([N+](=O)[O-])c2C)s1,10%,25µM*,-10%,-8%,31%
N=c1ccn2c(n1)O[C@H]1[C@@H](O)[C@@H](CO)O[C@H]12,.,27%[12.7 µM],.,.,.
Cc1nn(Cc2ccccc2)c2c1C(c1ccncc1)C(C#N)=C(N)O2 (centres undefined),-7%,?,-10%,17%,36%
